Results filed as inconclusive are left out. Unmarked numbers belong to inactive results. Calls of active or inactive are those of the source. The call rests on the fitted dose curve; in most records, active means well fitted inhibition curve with a large enough effect; inconclusive means small, poorly fitted or top-dose-only effect; inactive means flat fitted curve, though single readings scatter.
Potency means the concentration at half of the fitted maximal effect.

Sequence of Phospholipid hydroperoxide glutathione peroxidase GPX4 (Homo sapiens) (P36969 whole entry, looked up): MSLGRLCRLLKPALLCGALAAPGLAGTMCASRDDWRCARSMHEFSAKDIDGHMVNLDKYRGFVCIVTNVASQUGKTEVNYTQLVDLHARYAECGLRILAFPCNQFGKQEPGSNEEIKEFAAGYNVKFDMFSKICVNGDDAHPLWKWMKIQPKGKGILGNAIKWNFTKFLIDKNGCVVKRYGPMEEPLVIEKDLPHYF

The experiment has as its target Phospholipid hydroperoxide glutathione peroxidase GPX4 (Homo sapiens) (UniProt P36969). Kind of experiment: Primary qHTS Assay for Inhibitors of Recombinant Selenoprotein Glutathione Peroxidase 4 (GPX4) (AID 1845192). Further: nearly all actives have a fitted effect of over 65% in size. The note with it: recombinant GPX4, GR-coupled NADPH fluorescence, 15 min; series mostly up to 50 µM; activity change, negative = inhibition: at the top concentration. The text has this:
Assay Provider: Elias S.J. Arner MD PhD.
Department of Medical Biochemistry and Biophysics
Karolinska Institutet, Solna, Stockholm, Sweden
Selenoprotein glutathione peroxidases (GPX), like the ubiquitously expressed GPX1 and the ferroptosis modulator GPX4, enact their antioxidant activities by reducing hydroperoxides using glutathione. […] GPX1 and GPX4 inhibitors have thus shown promise as anti-cancer agents. Existing inhibitors are often promiscuous, or modulate GPX activity only indirectly, so novel direct inhibitors identified through screening against GPX1 and GPX4 could be valuable. Here, we developed optimized glutathione reductase (GR)-coupled GPX assays for the biochemical high-throughput screen (HTS) of almost 12,000 compounds with known mechanisms of action. Initial hits were triaged using a GR counter-screen, assessed for isoform specificity using a separate GPX2 assay, and were assessed for general selenocysteine-targeting activity using a thioredoxin reductase (TXNRD1) assay. With this suite of assays, we identified novel GPX1/GPX2- and GPX4-specific inhibitors and can here present a validated pipeline for future discovery research for selenoprotein-targeting agents.
SEQUENCE No. (e.g., 1, 2, 3, etc.); […] (e.g., Cells, Incubation, Reagent, etc.); VALUE; DESCRIPTION.
1; Reagent 1; 3 uL; 333.33 nM GPx4 enzyme or no enzyme control in 1536-well, black, solid Greiner assay plate.
2; Compound; 25 nL; Kalypsis pin tool (Wako USA) equipped with a 1536-well pin head.
3; Incubation; 30 min; room temperature.
4; Reagent 2; 1 uL; 500 nM GR, 5 mM GSH, 2.5 mM NADPH solution
5; Reagent 3; 1 uL; 2.5 mM CHP in 50% EtOH.
6; Detection; Fluorescence; ViewLux microplate reader, excitation 340 nm and emission 450 nm.
7; Incubation; 15 min; room temperature.
8; Detection; Fluorescence; ViewLux microplate reader, excitation 340 nm and emission 450 nm.
NOTES (numbers refer to Sequence numbers above)
1. 3 µL of 333.33 nM GPX4 and 0.016% BSA in assay buffer (50 mM Tris-HCl, 2 mM EDTA (pH 7.5), 150 mM NaCl) was added to columns 3-48 of 1536-well plates using a BioRAPTR Flying Reagent Dispenser (Let's Go Robotics (LGR), Carlsbad, CA). A no-enzyme control (0.01% BSA in TES assay buffer) was added to columns 1-2.
2. 25 nL, library and DMSO controls were added to each well with a pin tool (Kalypsys).
3. The assay plates were incubated for 30 minutes at room temperature.
4. 1 µL of master mix (500 nM glutathione reductase (GR), 5 mM reduced glutathione (GSH), 2.5 mM NADPH in assay buffer) was added.
5. 1 µL of cumene hydroperoxide (CHP) ([2.5 mM] in 50% EtOH) was then added within 5 minutes to initiate the reaction. Final concentrations were: 200 nM GPX4, 1 mM GSH, 0.5 mM CHP, 0.5 mM NADPH, 100 nM GR, 0.01% BSA.
6. Initial fluorescence readout (t=0) at 340/450 nm was measured using a ViewLux multimodal detector (PerkinElmer, Waltham, MA).
8. Endpoint fluorescence readout (t=15) at 340/450 nm was measured 15 min after room temperature incubation.
For orientation: Quantitative high-throughput screening tests each substance at several concentrations.
On to `CC1(C)CC23[C@@H]4CC(=O)[C@@H]2COC(=O)[C@@H]3CC[C@H]41`, for which the “activity change, negative = inhibition” value is -3.23%.
As to `CCOc1cc(CNC2CCCC2)cc(Cl)c1OCc1ccc(Cl)cc1`, the “activity change, negative = inhibition” value is 0.0958%.
The same measure, in the same setting: under `CC(C)n1cnc2c(Nc3cccc(Cl)c3)nc(NCCO)nc21` stands 9.1%.
Turning to `Cc1cccc(/C=C/c2ccccc2)n1`, the result was inactive.
As for `Oc1ccc(Nc2nc(-c3ccc(Cl)cc3)cs2)cc1`, the “activity change, negative = inhibition” value was -9.04%.
On to `O=S(=O)(c1cccc2ccccc12)n1ccc2ccc(N3CCN4CCCC4C3)cc21` (stereo not given), for which the “activity change, negative = inhibition” value is -10.8%.
Regarding `C=C(C)C(=O)O[C@H]1[C@H]2C(=C)C(=O)O[C@@H]2C[C@@H](C)[C@@H]2O[C@@H]2C(=O)[C@](C)(O)[C@@H]1OC(C)=O`, the “activity change, negative = inhibition” value was 0.473% [at 27.8 µM].
`CC1OC2O[C@H]3[C@@H](OCC(O)[C@H]3O)OC(=O)C34CCC(C)(C)CC3C3=CCC5C6(C)CC(O)C(OC7OC(CO)C(O)C(O)C7O[C@@H]7OC[C@H](OC(=O)CC(C)(O)CC(=O)OC1C(OC1OCC(O)C(O)C1O)C2O)[C@@H](O)[C@H]7O)C(C)(CO)C6CCC5(C)C3(C)CC4` (stereo not given in full): the “activity change, negative = inhibition” value was -12.8% [at 27.8 µM].
`CNC(=O)[C@H]1O[C@@H](n2cnc3c(NCc4cccc(I)c4)nc(Cl)nc32)[C@H](O)[C@@H]1O`: the “activity change, negative = inhibition” value was -21%.
As to `COc1ccc2c(c1)CN(C(=O)CCN1CCC(Cc3ccccc3)CC1)CCS2`, the “activity change, negative = inhibition” value is -6.24% [at 27.8 µM].
Consider `COCCOCCOc1ccc(C2=N[C@@](C)(C(=O)O)CS2)c(O)c1`, for which the result was inactive.
Turning to `CN(C)C(=O)c1cc2cnc(Nc3ccc(N4CCNCC4)cn3)nc2n1C1CCCC1`, the Potency result was “inactive”.
Turning to `O=C(c1ccc(F)c(F)c1Nc1ccc(I)cc1F)N1CC(O)(C2CCCCN2)C1` (stereo not given), the “activity change, negative = inhibition” value was -2.62%.
The same measure, in the same setting: to `CC(=O)c1c(OCCN2CCCCC2)c(OCCC(C)c2ccc(F)cc2)c2oc(C)nc2c1C` (stereo not given) belongs 8.48%; to `CN(C)CCCCCCNC(=O)c1cccc(-c2cc(O)c3ncccc3c2)c1`, -4.67%; to `CCC[C@@H](NC(=O)N1C(=O)C(CC)(CC)[C@@H]1Oc1ccc(C(=O)N2CCN(C)CC2)cc1)c1ccc2c(c1)OCO2`, -4.04%.
With `O=C(O)c1ccc(O)c2ncc(N3CCCN(CCc4cccc5ccccc45)CC3)cc12`, the “activity change, negative = inhibition” value was -4.45%.
On the same count and under the same terms, to `CN(CC(=O)N(Cc1ccc(C2CCCCC2)cc1)c1ccc(C(=O)O)cc1)S(=O)(=O)c1c(F)c(F)c(F)c(F)c1F` belongs -23.3%.
Still for that read-out and setting: under `OCC(CO)(CO)NCC(O)Cn1c2ccc(Cl)cc2c2cc(Cl)ccc21` (stereo not given) stands -6.93%.
Still for that read-out and setting: to `C=C1C(=O)O[C@@H]2C[C@@H](C)[C@]34C[C@]5(C(=O)O[C@H]6CC(C)=C([C@H](C)CCCO)[C@H](OC(=O)C(C)CC)[C@H]65)[C@@H](C(C)=C3C[C@@H]12)[C@H]4OC(C)=O` (stereo not given in full) belongs -25.6% [at 15.3 µM].
`CCC(=O)Nc1cccc(Oc2nc(Nc3ccc(N4CCN(C)CC4)cc3OC)ncc2Cl)c1`: the Potency entry was “inactive”.
Take `CC(C)(C)c1ccc(CNC(=S)NCc2ccc(NS(C)(=O)=O)c(F)c2)cc1`: the “activity change, negative = inhibition” value was 4.38%.
On the same count and under the same terms, under `C[N+]1(C)[C@@H]2CC[C@H]1CC(OC(=O)C(O)c1ccccc1)C2` (stereo not given in full) stands -2.21%.
On the same count and under the same terms, to `N#Cc1c[nH]c2c(C(=O)N3CCN(CCc4ccc(F)cc4)CC3)cccc12` belongs -12.4%; to `C=C(C)C(=O)OC1[C@@H]2C(=C)C(=O)O[C@@H]2C[C@@H](C)[C@@H]2C=CC(=O)[C@@]12C` (stereo not given in full), -5.16% [at 27.8 µM].
As to `O=C(c1ccc(F)c(F)c1Nc1ccc(I)cc1F)N1CC(O)([C@@H]2CCCCN2)C1`, the Potency result is “inactive”.
For `CC1(C)CC[C@]2(C(=O)O)CC[C@]3(C)C(=CC[C@@H]4[C@@]5(C)C[C@@H](O)[C@H](O)C(C)(C)[C@@H]5CC[C@]43C)[C@@H]2C1`, the “activity change, negative = inhibition” value was -20.6%.
Take `COc1cc2nc(-c3cc(F)ccc3O)nc(N[C@@H]3CNC[C@H]3C(C)(C)O)c2cc1OC`: the Potency entry is “inactive”.
For the compound `CC[C@H]1OC(=O)[C@H](C)[C@@H](O[C@H]2C[C@@](C)(OC)[C@@H](O)[C@H](C)O2)[C@H](C)[C@@H](O[C@@H]2O[C@H](C)C[C@H](N(C)C)[C@H]2O)[C@](C)(O)C[C@@H](C)/C(=N/OCOCCOC)[C@H](C)[C@@H](O)[C@]1(C)O`, the “activity change, negative = inhibition” value is -10.9%.
`Cn1cnc(-c2nccc3c(=O)[nH]c(OCCCC(F)(F)F)nc23)c1`: the Potency was 22.7 µM (active).
Take `C=C1C(=O)O[C@@H]2/C=C(/C)CC3C=C(C[C@H](OC(=O)/C(C)=C\C)[C@@H]12)C(=O)O3` (stereo not given in full): the “outcome” value was “inactive [at 27.8 µM]”.
Consider `C=CC(=O)Nc1cc(Nc2nccc(-c3cn(C)c4ccccc34)n2)c(OC)cc1N(C)CCN(C)C`, for which the Potency entry was “inactive”.
As to `C=C1C(=O)O[C@@H]2CC(C)=C([C@@H](C)CCCO)[C@@H](OC(=O)C(C)C)[C@H]12`, the “activity change, negative = inhibition” value was -7.37% [at 27.8 µM].
For the compound `Cc1c[nH]c(/C=C2\C(=O)Nc3ccccc32)c1CCC(=O)O`, the “activity change, negative = inhibition” value is -25.2%.
As for `C[C@H]1COCCN1c1cc(C2(S(=O)(=O)C3CC3)CC2)nc(-c2ccc(NC(=S)NCCO)cc2)n1`, the “activity change, negative = inhibition” value was -19.1%.
For `O=C1c2ccccc2C(=O)c2c(NCCc3ccc(O)cc3)ccc(NCCc3ccc(O)cc3)c21`, the result was inactive.
On to `CN1CCN(Cc2ccc(Nc3ncc(Cl)c(Nc4ccccc4S(=O)(=O)N(C)C)n3)cc2)CC1`, for which the activity change, negative = inhibition is -3.36% [at 9.73 µM].
With `COc1cc(O)c(C(=O)CCc2ccc(O)cc2)c(O[C@@H]2O[C@H](CO)[C@@H](O)[C@H](O)[C@H]2O)c1`, the “activity change, negative = inhibition” value is -4.22% [at 27.8 µM].
Turning to `C=C1[C@@H](C)[C@H]2[C@H](Cc3c[nH]c4ccccc34)NC(=O)[C@]23C(=O)/C=C/C(=O)[C@H](O)/C(C)=C\[C@@H](C)C/C=C/[C@H]3[C@@H]1O`, the “activity change, negative = inhibition” value is -7.78% [at 27.8 µM].
`O=C(NNc1ccccc1)c1ccncc1`: the Potency result was “inactive”.

For the origin of these results see PubChem BioAssay (NCATS).
